A selection: hits, their analogues and other compounds. The true share with any hit is near 3%.
Statin myotox sup – suppressors of simvastatin-induced myotoxicity in C2C12 myotubes. 330,000 tested, 0.78% active. rescue of ATP level, % at 7.49 µM. ATP luminescence, 48 h; scaled: DMSO 0, geranylgeraniol control 100;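 active means mean ATP rescue above about 67%, or every replicate alone reaching that limit, limit read from the data, passing the limit was not always enough; inconclusive means no clear call, values can overlap the other calls; inactive means mean under the limit and some replicate under it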;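 further: myotubes were challenged with 10 µM simvastatin during compound exposure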
Wnt bcat act – Wnt/beta-catenin pathway activation. 300,000 tested, 1.2% active. Wnt/beta-catenin reporter cell assay, activator, plate reader. activation, % at 9.35 µM. AID 743398; in the data active means activation above about 30%, passing the limit was not always enough; inconclusive means no clear call, values can overlap the other calls;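 further: 0% = neutral control wells and 100% = positive control wells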
esBAF inh – blocks esBAF chromatin remodeling in mouse ES cells; AID 602393; Bmi1-luciferase knock-in reporter, 24 h; 100% = twice the neutral-well signal; reporter increase, % at 12.5 µM; 350,000 tested, 2% active; in the data active means activation above about 40%; inconclusive means no clear call, values can overlap the other calls;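 further: 0% = median of the plate's neutral control wells and 100% = double that signal; a rise in the Bmi1 reporter signal indicates esBAF inhibition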
MITF TRPM1 HTS – increases MITF-driven TRPM1 promoter luciferase signal | SK-MEL-5 TRPM1-promoter luciferase, 24 h; % of positive control, neutral wells = 0 | activation, % at 12.5 µM | 300,000 tested, 0.75% active | AID 588334;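 active means mean activation of at least 80% with every replicate also reaching 80%; inconclusive means mean reaches 80% but some replicate falls short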;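 further: 0% = neutral control wells and 100% = parthenolide positive control wells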
* marks the source's active call; other numbers are inactive results.

For CCCCNC(=O)c1cc2nc3c(c(C(F)(F)F)n2n1)CCc1ccccc1-3 the results were Statin myotox sup 76*, Wnt bcat act -1, esBAF inh 0 and MITF TRPM1 HTS 0.
Screening CCOc1ccc(OCCOCCOc2c(Cl)cccc2Cl)cc1 returned Statin myotox sup 133*, esBAF inh 0 and MITF TRPM1 HTS 3.
Screening Cc1nn(-c2ccccc2)c(C)c1C(=O)OCC(=O)NC12CC3CC(CC(C3)C1)C2 returned Statin myotox sup -3, Wnt bcat act 0, esBAF inh 50* and MITF TRPM1 HTS 19.
`CC(=O)Nc1ccc(NC(=O)c2ccc(-c3ccccc3Cl)o2)cc1` gave Statin myotox sup -14, Wnt bcat act 4, esBAF inh 43* and MITF TRPM1 HTS 57.
Screening C[C@@H]1CN([C@H](C)CO)C(=O)c2cccc(NC(=O)C3CCOCC3)c2O[C@H]1CN(C)C(=O)Nc1ccc(F)cc1 returned Statin myotox sup -6 and esBAF inh 4.
`Cc1ccc(-c2cc(N)n(Cc3ccc(Cl)cc3)n2)cc1` gave Statin myotox sup 21 and esBAF inh 17.
For C[C@H](CO)N1C[C@H](C)[C@@H](CN(C)C(=O)CN(C)C)Oc2cc(C#CC(C)(C)O)ccc2S1(=O)=O the results were Statin myotox sup 20 and esBAF inh 3.
CCOc1cccc(/C=C/c2ccc3cccc(O)c3n2)c1OC was read as Statin myotox sup 1, Wnt bcat act 40*, esBAF inh 34 and MITF TRPM1 HTS 10.
`O=C(c1ccc(Cl)cc1)N1CCn2c1nc1ccccc12` gave Statin myotox sup 7, Wnt bcat act 2, esBAF inh 49* and MITF TRPM1 HTS 62.
`C[C@H]1CN([C@@H](C)CO)C(=O)c2cc(NC(=O)Cc3cn(C)c4ccccc34)ccc2O[C@H]1CN(C)S(C)(=O)=O` gave Statin myotox sup -4 and esBAF inh 0.
COc1ccc2nc3sc(C(=O)NCCN4CCc5ccccc5C4)cc3cc2c1 was read as Statin myotox sup -20, Wnt bcat act 4, esBAF inh 89* and MITF TRPM1 HTS -6.
`Cc1nc2sc(-c3ccccc3)cc2c(=O)n1-n1cccc1` gave Statin myotox sup 1, esBAF inh 48* and MITF TRPM1 HTS 102*.
`O=C(c1ccccc1)c1ccc(-c2ccc(O)cc2)cc1` gave Statin myotox sup -20, Wnt bcat act 35*, esBAF inh 76* and MITF TRPM1 HTS 24.
`COc1ccccc1NS(=O)(=O)c1cccc(NC(=O)c2ccc3ccccc3n2)c1` gave Statin myotox sup 110*, Wnt bcat act 0, esBAF inh 24 and MITF TRPM1 HTS -11.
For O=C(C[C@@H]1CC[C@@H]2[C@H](COC[C@H](O)CN2S(=O)(=O)c2ccc(F)cc2)O1)N1CCc2ccccc2C1 the results were Statin myotox sup 17 and esBAF inh 5.
CC(=NC1CCCCC1)C1=C(O)c2ccccc2C1=O was read as Statin myotox sup 24, Wnt bcat act inconclusive, esBAF inh 14 and MITF TRPM1 HTS 90*.
O=C(N[C@H]1CC[C@@H](CCn2cc(C3CCCCC3)nn2)O[C@H]1CO)c1cccnc1 was read as Statin myotox sup 3 and esBAF inh -1.
Screening CCC(=O)N[C@H]1CC[C@H](CCn2cc(CN(C)C)nn2)O[C@@H]1CO returned Statin myotox sup -6 and esBAF inh -7.
Screening C[C@@H]1CN([C@H](C)CO)C(=O)Cc2cc(NC(=O)C3CCCCC3)ccc2O[C@@H]1CN(C)C(=O)Nc1ccc(F)cc1 returned Statin myotox sup -3 and esBAF inh 1.
`C[C@H](CO)N1C[C@H](C)[C@@H](CN(C)Cc2ccncc2)Oc2ccc(NS(C)(=O)=O)cc2C1=O` gave Statin myotox sup -18 and esBAF inh -3.
For CNC[C@@H]1Oc2ccc(NC(=O)CCN3CCOCC3)cc2CC(=O)N([C@H](C)CO)C[C@@H]1C the results were Statin myotox sup 12 and esBAF inh -1.
Cc1cc(Cl)c(S(=O)(=O)NCc2ccncc2)cc1OCC(N)=O was read as Statin myotox sup 129*, Wnt bcat act -4, esBAF inh 2 and MITF TRPM1 HTS 0.
C[C@@H]1CCCCO[C@H](CN(C)C)[C@H](C)CN([C@@H](C)CO)C(=O)c2cc(NC(=O)NC3CCCCC3)ccc2O1 was read as Statin myotox sup 15 and esBAF inh -1.
C[C@H]1CN([C@@H](C)CO)C(=O)c2cc(NC(=O)Nc3cccc4ccccc34)ccc2O[C@@H]1CN(C)C(=O)Nc1ccc(C(F)(F)F)cc1 was read as Statin myotox sup 29 and esBAF inh -1.
For NS(=O)(=O)c1ccc(N/N=C/c2ccc3c(c2)OCO3)c([N+](=O)[O-])c1 the results were Wnt bcat act 0 and MITF TRPM1 HTS 5.
Cc1nc(NC(=S)NC(=O)c2cncc(Br)c2)ccc1Br was read as Statin myotox sup 102*, Wnt bcat act -2, esBAF inh 11 and MITF TRPM1 HTS -1.
Screening C=CCOc1c(Br)cc(CNn2nnnc2N)cc1OC returned Statin myotox sup 111*, esBAF inh 7 and MITF TRPM1 HTS -9.
`COc1cn(-c2ccccc2)nc1C(=O)Nc1ccccc1` gave Statin myotox sup -17, Wnt bcat act 15, esBAF inh 60* and MITF TRPM1 HTS 22.
For Cn1cccc1C(=O)C(=O)Nc1cccc(Cl)c1Cl the results were Statin myotox sup 28, esBAF inh 63* and MITF TRPM1 HTS 58.
For COc1ccccc1-c1cnc2c(Nc3cccc(OC(F)(F)C(F)F)c3)nccn12 the results were Statin myotox sup -5, Wnt bcat act -1 and esBAF inh 14.
COc1ccc(NC(=S)Nc2ccccn2)cc1 was read as Statin myotox sup 4, Wnt bcat act 36*, esBAF inh 58* and MITF TRPM1 HTS inconclusive.
`O=C(NC1CCCC1)c1cc2cc(Br)ccc2o1` gave Statin myotox sup -8, Wnt bcat act inconclusive, esBAF inh 69* and MITF TRPM1 HTS inconclusive.
`Cc1noc(C)c1NC(=O)Nc1ccc2c(c1)C(=O)N([C@@H](C)CO)C[C@@H](C)[C@H](CN(C)Cc1ccc(Oc3ccccc3)cc1)O2` gave Statin myotox sup -2 and esBAF inh 3.
C[C@@H]1CCCCO[C@H](CN(C)S(=O)(=O)c2ccc(F)cc2)[C@@H](C)CN([C@H](C)CO)C(=O)c2cc(NC(=O)CCCCCC(=O)Nc3ccccc3N)ccc2O1 was read as Statin myotox sup -19 and esBAF inh -3.
N/C(=N\OC(=O)c1ccc2ccccc2c1)c1ccccc1Cl was read as Statin myotox sup 1, Wnt bcat act 47*, esBAF inh 65* and MITF TRPM1 HTS inconclusive.
`C[C@@H]1CCCCO[C@H](CN(C)S(C)(=O)=O)[C@@H](C)CN([C@H](C)CO)C(=O)c2cc(NC(=O)Nc3ccccc3)ccc2O1` gave esBAF inh -5.
`Cc1ccc(S(=O)(=O)N[C@H]2C=C[C@@H](CC(=O)N3CCc4ccccc4C3)O[C@@H]2CO)cc1` gave Statin myotox sup 8 and esBAF inh -1.
`CCOC(=O)N/N=C\C=C\c1ccc2c(c1)OCO2` gave Wnt bcat act 50* and MITF TRPM1 HTS 73.
O=C(C[C@H]1C[C@@H]2c3cc(NS(=O)(=O)c4ccc(F)cc4)ccc3O[C@@H]2[C@H](CO)O1)NCc1ccncc1 was read as Statin myotox sup -2 and esBAF inh -1.
For O=C(Nc1ccc(N2CCCC2)c(Cl)c1)c1ccc(Br)o1 the results were Statin myotox sup -22, esBAF inh 76* and MITF TRPM1 HTS 76.
C[C@@H]1CCCCO[C@@H](CN(C)Cc2ccc3c(c2)OCO3)[C@@H](C)CN([C@H](C)CO)C(=O)c2cc(NS(=O)(=O)c3cn(C)cn3)ccc2O1 was read as Statin myotox sup 28 and esBAF inh -1.

Assay outcomes deposited in PubChem by Broad Institute.
